Compound activity as filed in PubChem.
IP6K1 inhibitor – IP6K1 kinase inhibition | 0.81% of 140,000 active | activity change, % (series mostly up to about 58 µM) | Q92551 | IP6K1 kinase, ADP-Glo luminescence, 2 h; active compounds read low; in the data active = activity change below about -25%; also: % is scaled to controls: 0 for no effect and ±100 for the full control effect
Target sequence (Q92551 whole entry, looked up): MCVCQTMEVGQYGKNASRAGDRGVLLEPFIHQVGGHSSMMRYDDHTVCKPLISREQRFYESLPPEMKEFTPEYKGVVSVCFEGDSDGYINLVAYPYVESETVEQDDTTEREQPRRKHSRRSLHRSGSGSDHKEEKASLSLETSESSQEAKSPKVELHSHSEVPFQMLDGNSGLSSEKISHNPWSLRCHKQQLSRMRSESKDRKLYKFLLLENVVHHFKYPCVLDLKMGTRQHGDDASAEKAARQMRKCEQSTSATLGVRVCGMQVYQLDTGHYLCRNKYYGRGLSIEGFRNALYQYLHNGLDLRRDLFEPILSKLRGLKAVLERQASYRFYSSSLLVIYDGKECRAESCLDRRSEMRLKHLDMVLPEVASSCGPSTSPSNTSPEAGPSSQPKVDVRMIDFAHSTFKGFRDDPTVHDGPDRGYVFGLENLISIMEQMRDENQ
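ADP-Glo luminescence measures ADP made by human IP6K1 during a 2 h RT reaction with ATP/IP6 (mix at 1.3 mM/130 uM); top library doses 57.5 and 19.1 uM final.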
KDM5B inhibitor – inhibitors of human KDM5B histone demethylase | 2.6% of 220,000 active | Potency, µM (titrated, usually from 57.7 µM), usual class: inhibitors | Q9UGL1 | KDM5B demethylase, FDH-coupled NADH fluorescence (FDH is formaldehyde dehydrogenase); also: potency is read from the fitted curve at half-maximal effect; 0% is about no effect; nearly all actives have a fitted effect of over 70% in size
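Compound dilutions met 200 nM (final) KDM5BΔAP for 10 min at room temperature before substrate addition. The substrate mix held 12.5 µM H3K4me3 with cofactors 25 µM α-ketoglutarate and 50 µM Fe²⁺. NADH signal gain over 30 min defined activity.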
* = called active by the depositor; i = inactive; u = inconclusive; x = no result given. Shown are actives, neighbours in structure and some others; about 2.8% of the full set was active somewhere.

SMILES	IP6K1 inhibitor	KDM5B inhibitor
COc1cccc(NC(=O)C2(C)CCc3cnc(N4CCOCC4)nc32)c1 (centres undefined)	12	28µM*
O=C(NCCCc1ccccc1)C1(CCO)CCN(c2ncccn2)C1 (centres undefined)	18	25µM*
O=C(NCCc1c[nH]c2ccccc12)c1ccc(Cl)c(Cl)c1	x	i
O=C(Nc1cccc(Cl)c1Cl)c1cc(S(=O)(=O)N2CCC3(CC2)OCCO3)ccc1F	2	u
COc1ccc(F)cc1-c1ccc(CN2CCC(NC(=O)c3ccc(Cl)cc3)C2)cc1 (centres undefined)	2	x
O=C(NC1CCCN(c2ccnc3ccnn23)C1)c1cccc(Cl)c1 (centres undefined)	-3	x
O=C(C1CCc2ncc(-c3ccsc3)n2C1)N1CCN(c2ccccn2)CC1 (centres undefined)	13	25µM*
CC(=O)Nc1cccc(-c2cc3c(ccn3C)c(C(=O)NCc3cccnc3)n2)c1	6	i
COCCNc1ccc(-c2noc([C@@H]3CCCN3Cc3ccncc3)n2)cn1	10	28µM*
Cc1ccc(C(=O)NC2CCc3nnc(C4CC4)n3CC2)c(=O)[nH]1 (centres undefined)	-7	32µM*
Clc1ccc(Nc2cnc3ccc(-c4ccccc4)nn23)nc1	-25	i
COc1cccc(-c2ccc(COc3ccc4c(cnn4CCC(=O)O)c3)cc2)c1F	-13	i
C=CCO[C@@H]1CCN2C(=O)c3cc(-c4cc(Cl)ccc4OC)ccc3NC(=O)[C@H]12	10	u
Cc1noc(-c2ccc3c(c2)OCO3)c1C(=O)N1CCC(Cc2ccccc2)CC1	-8	u
O=C(NC1CCCCC1)c1ccc2nnc(Cc3ccco3)n2c1	-7	x
Cn1cc(CN2CCc3ccccc32)ccc1=O	-4	10µM*
COc1cccc2c1cc1c(=O)n(CC(=O)NC3CC3)nc(C)n12	-17	u
COc1ccc(-c2nc3cc(C)ccc3cc2CN2CCC[C@@H]2C(N)=O)cc1OC	26	u
O=C(NC1CCCCCC1)c1nc2sccn2c1-c1ccccc1	4	x
Cc1nnc2ccc(N3CCCC(NC(=O)c4cccc(Cl)c4)C3)nn12 (centres undefined)	1	x
CN(C)c1ncc2c(n1)C(C)(C(=O)NCCOc1ccccc1)CCC2 (centres undefined)	5	32µM*
COc1cccc(CCNC(=O)c2c(C)noc2-c2ccc(OC(F)(F)F)cc2)c1	7	i
COc1ccc(C(=O)NC2CCCN(c3ccnc4ccnn34)C2)cc1 (centres undefined)	6	x
COCCN1Cc2nc(Nc3ccc(C(F)(F)F)cc3)ccc2OCC1=O	-17	25µM*
CCOc1nccnc1NC1CCN(C(=O)c2cccs2)CC1	-5	u
SMILES	IP6K1 inhibitor	KDM5B inhibitor
CCNC(=O)N[C@@H]1C=C[C@@H](c2c(C)nn(-c3ccc(C(F)(F)F)cc3)c2C)C1	-14	u
Cc1cc(C)c([S+](=O)([O-])c2nnn3c2nc(N2CCOCC2)c2ccccc23)c(C)c1	-6	u
Cc1cccc(-n2nc(-c3c(C)nc4scc(CC(=O)N5CCCC5)n4c3=O)cc2C)c1	11	28µM*
CCOc1ccccc1C(N)=S	x	i
COc1cccc(CN2CCC3(CC2)NCCc2c3[nH]c3ccc(OC)cc23)c1	-1	25µM*
CNC(=O)c1cc(C)nc2onc(C3CCCN(C(=O)COC)C3)c12 (centres undefined)	-14	x
CS(=O)(=O)N1CCC2(CC1)CN(c1cccc(F)c1)C2c1ccccc1 (centres undefined)	1	x
CN1CC(C(=O)NCc2cccc(Cl)c2)NC1=O (centres undefined)	3	x
COc1ccc(CCCN2C(=O)O[C@@H]3CN(c4nc(C)cc(C)n4)C[C@@H]32)cc1	8	i
COc1cccc(-c2ccc(C(=O)N3CCC(N[S+](=O)([O-])c4c(C)noc4C)CC3)cc2)c1	-3	x
O=C(Nc1ccc(Cl)cc1Cl)c1cnn2ncccc12	0	35µM*
CCn1ncc(CN2CCCC23CCN(c2ccc(C(F)(F)F)cn2)CC3)c1C	1	28µM*
Cn1ccnc1-c1ccc(N2CCC(CO)(CCOc3ccccc3)CC2)nn1	10	28µM*
CC(Nc1ccc(-c2nc(CCCc3ccccc3)no2)cn1)c1cnn(C)c1 (centres undefined)	15	28µM*
CCOc1ccc(NC(=O)CCNc2c(C)nc3cnccn23)cc1	26	20µM*
CN1CC(=O)N(C2CCNC2)Cc2c1ncnc2N1CCC(N2CCCCC2)CC1 (centres undefined)	-7	u
CC(N)c1ccc(C(=O)O)o1 (centres undefined)	x	i
Cn1ncc2c(C(=O)NCc3ccc(F)cc3)cc(-c3ccccc3C(F)(F)F)nc21	3	x
CCOC(=O)CCNC(=O)N1CCc2c(nc3cc(-c4ccccc4)[nH]n3c2=O)C1	16	28µM*
COC(=O)c1ccc([C@H]2Nc3ccc(S(=O)(=O)Nc4ccc(C)cc4)cc3[C@H]3C=CC[C@H]32)cc1	-12	u
O=C(Nc1ccc2oc(-c3ccc(-c4ccccc4)cc3)nc2c1)c1ccco1	x	i
COc1ccc(S(=O)(=O)N2CCCCC2)cc1NC(=O)c1ccc(F)cc1	x	i
O=C1COc2ccc(Nc3ccccc3)nc2CN1CCOc1ccccc1	-8	40µM*
COc1ccccc1NC(=O)c1cc2c(N3CCSCC3)nc(C)cn2n1	5	28µM*
O=C(NC1CCN(Cc2cccc(-c3ccc(F)c(F)c3)c2)CC1)c1ccccc1Cl	12	x
SMILES	IP6K1 inhibitor	KDM5B inhibitor
COc1ccc2[nH]c3c(c2c1)CCNC31CCN(Cc2ccc(C)o2)CC1	-4	20µM*
c1ccc(CCc2nc3nccc(-c4ccncc4)n3n2)cc1	-9	i
COc1ccc(-c2[nH]nc3ncc(-c4ccccc4OC)nc23)c(C)c1	13	u
Cc1cn2nc(C(=O)Nc3cccc(F)c3C)cc2c(N(C)Cc2ccccc2)n1	-14	28µM*
CSc1ccc(-c2noc(-c3ncn4c3COC(c3ccccc3Cl)C4)n2)cc1 (centres undefined)	7	25µM*
O=C(NC1CCCCCC1)C1CCCN(C(=O)Cc2c[nH]c3ccccc23)C1 (centres undefined)	x	i
COc1ccc(-c2nn(-c3ccccc3)cc2CN(C)CCn2ccnc2C)c(F)c1	x	i
Cc1noc(-c2ccc3c(c2)OCO3)c1C(=O)NCc1ccccc1	2	28µM*
OCC1CN(c2ncccn2)CC12CCN(Cc1ccncc1)CC2 (centres undefined)	18	22µM*
O=C(NCc1nnc2ccc(-c3ccc(Cl)cc3)nn12)c1ccco1	16	u
CCCc1noc(-c2cccn3c(CNC(=O)COc4cccc(C)c4)nnc23)n1	-6	u
COc1ccc(C(=O)N2C[C@@H](CO)[C@H](c3ccncc3)C2)cc1	-9	i
CN1CC(=O)N(C2CCCC2)Cc2c(NCc3cccc(C(F)(F)F)c3)ncnc21	-1	x
COc1ncc(-c2nccc3c(=O)cc(N(C)c4ccccc4)oc23)cn1	-16	i
